In article PMC9911399, “Two distinct binding modes provide the RNA-binding protein RbFox with extraordinary sequence specificity” one finds binding signal data, which are given here for 38 molecules.

Substitutions are numbered along the chain they refer to; changes in the protein carry UniProt numbers. The full ranking holds about 16,000 sequences; the median of “ka relative to ugcaugu” is about 0.0091, and the highest 2% start at about 0.032. Only a selection was taken, and the highest values are over-represented in it overall.

T1: RBFOX1 RRM (Homo sapiens, UniProt Q9NWB1 109-208)
T1 sequence: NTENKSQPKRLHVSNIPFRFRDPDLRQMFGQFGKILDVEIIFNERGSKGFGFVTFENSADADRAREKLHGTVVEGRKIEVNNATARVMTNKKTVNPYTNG

B1: CGUUCGA (DNA:RNA)
RNA: GGGAGACCGGAAUUCAGAUUGUCCCGUUCGAUUAAAUCCCGUCGUAGCCACCA
DNA 1: CAATCTGAATTCCGGTCTCCC
DNA 2: TGGTGGCTACGACGGGATT
B2: AUUUAUA (DNA:RNA)
RNA: B1 RNA with C25A, G26U, C29A, G30U
DNA 1: CAATCTGAATTCCGGTCTCCC
DNA 2: TGGTGGCTACGACGGGATT
B3: AGUACGU (DNA:RNA)
RNA: B1 RNA with C25A, U28A, A31U
DNA 1: CAATCTGAATTCCGGTCTCCC
DNA 2: TGGTGGCTACGACGGGATT
B4: GUUGUCC (DNA:RNA)
RNA: B1 RNA with C25G, G26U, U28G, C29U, G30C, A31C
DNA 1: CAATCTGAATTCCGGTCTCCC
DNA 2: TGGTGGCTACGACGGGATT
B5: UGGCAGU (DNA:RNA)
RNA: B1 RNA with C25U, U27G, U28C, C29A, A31U
DNA 1: CAATCTGAATTCCGGTCTCCC
DNA 2: TGGTGGCTACGACGGGATT
B6: CUGGCAG (DNA:RNA)
RNA: B1 RNA with G26U, U27G, U28G, G30A, A31G
DNA 1: CAATCTGAATTCCGGTCTCCC
DNA 2: TGGTGGCTACGACGGGATT
B7: UGGCACU (DNA:RNA)
RNA: B1 RNA with C25U, U27G, U28C, C29A, G30C, A31U
DNA 1: CAATCTGAATTCCGGTCTCCC
DNA 2: TGGTGGCTACGACGGGATT
B8: UGGGCAG (DNA:RNA)
RNA: B1 RNA with C25U, U27G, U28G, G30A, A31G
DNA 1: CAATCTGAATTCCGGTCTCCC
DNA 2: TGGTGGCTACGACGGGATT
B9: UGGGCAC (DNA:RNA)
RNA: B1 RNA with C25U, U27G, U28G, G30A, A31C
DNA 1: CAATCTGAATTCCGGTCTCCC
DNA 2: TGGTGGCTACGACGGGATT
B10: CUGGCAC (DNA:RNA)
RNA: B1 RNA with G26U, U27G, U28G, G30A, A31C
DNA 1: CAATCTGAATTCCGGTCTCCC
DNA 2: TGGTGGCTACGACGGGATT
B11: CCGCAGU (DNA:RNA)
RNA: B1 RNA with G26C, U27G, U28C, C29A, A31U
DNA 1: CAATCTGAATTCCGGTCTCCC
DNA 2: TGGTGGCTACGACGGGATT
B12: AACCGUA (DNA:RNA)
RNA: B1 RNA with C25A, G26A, U27C, U28C, C29G, G30U
DNA 1: CAATCTGAATTCCGGTCTCCC
DNA 2: TGGTGGCTACGACGGGATT
B13: CGCCCCG (DNA:RNA)
RNA: B1 RNA with U27C, U28C, G30C, A31G
DNA 1: CAATCTGAATTCCGGTCTCCC
DNA 2: TGGTGGCTACGACGGGATT
B14: UUGCACU (DNA:RNA)
RNA: GGGAGACCGGAAUUCAGAUUGUCCUUGCACUUUAAAUCCCGUCGUAGCCACCA
DNA 1: CAATCTGAATTCCGGTCTCCC
DNA 2: TGGTGGCTACGACGGGATT
B15: GGGAUAU (DNA:RNA)
RNA: B14 RNA with U25G, U26G, C28A, A29U, C30A
DNA 1: CAATCTGAATTCCGGTCTCCC
DNA 2: TGGTGGCTACGACGGGATT
B16: UAAGUGG (DNA:RNA)
RNA: B1 RNA with C25U, G26A, U27A, U28G, C29U, A31G
DNA 1: CAATCTGAATTCCGGTCTCCC
DNA 2: TGGTGGCTACGACGGGATT
B17: GUUAAGA (DNA:RNA)
RNA: B1 RNA with C25G, G26U, U28A, C29A
DNA 1: CAATCTGAATTCCGGTCTCCC
DNA 2: TGGTGGCTACGACGGGATT
B18: CUGGUCU (DNA:RNA)
RNA: B14 RNA with U25C, C28G, A29U
DNA 1: CAATCTGAATTCCGGTCTCCC
DNA 2: TGGTGGCTACGACGGGATT
B19: UGGGUCU (DNA:RNA)
RNA: B14 RNA with U26G, C28G, A29U
DNA 1: CAATCTGAATTCCGGTCTCCC
DNA 2: TGGTGGCTACGACGGGATT
B20: UGGGGUC (DNA:RNA)
RNA: B14 RNA with U26G, C28G, A29G, C30U, U31C
DNA 1: CAATCTGAATTCCGGTCTCCC
DNA 2: TGGTGGCTACGACGGGATT
B21: UGGUCUU (DNA:RNA)
RNA: B1 RNA with C25U, U27G, G30U, A31U
DNA 1: CAATCTGAATTCCGGTCTCCC
DNA 2: TGGTGGCTACGACGGGATT
B22: GUGGGUC (DNA:RNA)
RNA: B14 RNA with U25G, C28G, A29G, C30U, U31C
DNA 1: CAATCTGAATTCCGGTCTCCC
DNA 2: TGGTGGCTACGACGGGATT
B23: CUGGGUC (DNA:RNA)
RNA: B14 RNA with U25C, C28G, A29G, C30U, U31C
DNA 1: CAATCTGAATTCCGGTCTCCC
DNA 2: TGGTGGCTACGACGGGATT
B24: CAUUGUG (DNA:RNA)
RNA: B1 RNA with G26A, C29G, G30U, A31G
DNA 1: CAATCTGAATTCCGGTCTCCC
DNA 2: TGGTGGCTACGACGGGATT
B25: GGUCGAG (DNA:RNA)
RNA: B1 RNA with C25G, U28C, C29G, G30A, A31G
DNA 1: CAATCTGAATTCCGGTCTCCC
DNA 2: TGGTGGCTACGACGGGATT
B26: AGGUCCC (DNA:RNA)
RNA: B1 RNA with C25A, U27G, G30C, A31C
DNA 1: CAATCTGAATTCCGGTCTCCC
DNA 2: TGGTGGCTACGACGGGATT
B27: UGUUUUU (DNA:RNA)
RNA: B1 RNA with C25U, C29U, G30U, A31U
DNA 1: CAATCTGAATTCCGGTCTCCC
DNA 2: TGGTGGCTACGACGGGATT
B28: UGUUAAA (DNA:RNA)
RNA: B1 RNA with C25U, C29A, G30A
DNA 1: CAATCTGAATTCCGGTCTCCC
DNA 2: TGGTGGCTACGACGGGATT
B29: UGUGUGU (DNA:RNA)
RNA: B1 RNA with C25U, U28G, C29U, A31U
DNA 1: CAATCTGAATTCCGGTCTCCC
DNA 2: TGGTGGCTACGACGGGATT
B30: CUGUGUU (DNA:RNA)
RNA: B14 RNA with U25C, C28U, A29G, C30U
DNA 1: CAATCTGAATTCCGGTCTCCC
DNA 2: TGGTGGCTACGACGGGATT
B31: UGUUUGA (DNA:RNA)
RNA: B1 RNA with C25U, C29U
DNA 1: CAATCTGAATTCCGGTCTCCC
DNA 2: TGGTGGCTACGACGGGATT
B32: UGUGUUU (DNA:RNA)
RNA: B1 RNA with C25U, U28G, C29U, G30U, A31U
DNA 1: CAATCTGAATTCCGGTCTCCC
DNA 2: TGGTGGCTACGACGGGATT
B33: UGUUUGU (DNA:RNA)
RNA: B1 RNA with C25U, C29U, A31U
DNA 1: CAATCTGAATTCCGGTCTCCC
DNA 2: TGGTGGCTACGACGGGATT
B34: UGUGUUG (DNA:RNA)
RNA: B1 RNA with C25U, U28G, C29U, G30U, A31G
DNA 1: CAATCTGAATTCCGGTCTCCC
DNA 2: TGGTGGCTACGACGGGATT
B35: CGUUUGA (DNA:RNA)
RNA: B1 RNA with C29U
DNA 1: CAATCTGAATTCCGGTCTCCC
DNA 2: TGGTGGCTACGACGGGATT
B36: UGUCGUU (DNA:RNA)
RNA: B14 RNA with U26G, G27U, A29G, C30U
DNA 1: CAATCTGAATTCCGGTCTCCC
DNA 2: TGGTGGCTACGACGGGATT
B37: CCUGCUG (DNA:RNA)
RNA: B1 RNA with G26C, U28G, G30U, A31G
DNA 1: CAATCTGAATTCCGGTCTCCC
DNA 2: TGGTGGCTACGACGGGATT
B38: UGCUGUG (DNA:RNA)
RNA: B1 RNA with C25U, U27C, C29G, G30U, A31G
DNA 1: CAATCTGAATTCCGGTCTCCC
DNA 2: TGGTGGCTACGACGGGATT

The assay addresses T1, RBFOX1 RRM. The assay can be described thus: EMSA; HiTS-Eq, 1 nM pool, 10 min; buffer printed only for the single-RNA assays: 10 mM Tris pH 7.5, 150 mM NaCl, 3.4 mM EDTA, 0.001% NP-40, 30 C. The conditions noted are these: tags: His6 N-terminal (pET28a); label: 5' 32P. Summed up: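 Relative association constants, normalised to the cognate motif, were derived by comparing read counts of each RNA species with those of the control reaction. The RNA sequenced was the free fraction, separated by 8% native PAGE after a 10 min equilibration in 50 µL of 1 nM 5′-radiolabelled RNA (7 randomized nucleotides) with increasing concentrations of purified wild-type or mutant RbFox RRM.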
B1: the binding signal is 0.0138 KA relative to UGCAUGU.
The value for B2 was 0.00157 KA relative to UGCAUGU.
With B3, the binding signal is 0.00915 KA relative to UGCAUGU.
The value for B4 was 0.0202 KA relative to UGCAUGU; that for B5 was 0.0192 KA relative to UGCAUGU.
To B6 belongs 0.0227 KA relative to UGCAUGU; to B7, 0.0174 KA relative to UGCAUGU.
The value for B8 was 0.0337 KA relative to UGCAUGU; that for B9 was 0.0337 KA relative to UGCAUGU; that for B10 was 0.0183 KA relative to UGCAUGU.
For the molecule B11, the binding signal is 0.00716 KA relative to UGCAUGU.
To B12 belongs 0.00191 KA relative to UGCAUGU; to B13, 0.007 KA relative to UGCAUGU.
The value for B14 was 0.021 KA relative to UGCAUGU; that for B15 was 0.0263 KA relative to UGCAUGU; that for B16 was 0.00934 KA relative to UGCAUGU.
The value for B17 was 0.012 KA relative to UGCAUGU.
With B18, the binding signal was 0.0225 KA relative to UGCAUGU.
To B19 belongs 0.0375 KA relative to UGCAUGU.
The value for B20 was 0.0387 KA relative to UGCAUGU; that for B21 was 0.0179 KA relative to UGCAUGU; that for B22 was 0.0192 KA relative to UGCAUGU.
For B23, the binding signal was 0.0291 KA relative to UGCAUGU.
To B24 belongs 0.0157 KA relative to UGCAUGU.
To B25 belongs 0.0142 KA relative to UGCAUGU.
Consider B26, for which the binding signal is 0.00339 KA relative to UGCAUGU.
To B27 belongs 0.0221 KA relative to UGCAUGU; to B28, 0.0109 KA relative to UGCAUGU; to B29, 0.0346 KA relative to UGCAUGU.
To B30 belongs 0.0207 KA relative to UGCAUGU; to B31, 0.0341 KA relative to UGCAUGU.
The value for B32 was 0.0186 KA relative to UGCAUGU; that for B33 was 0.0434 KA relative to UGCAUGU; that for B34 was 0.0299 KA relative to UGCAUGU.
For the molecule B35, the binding signal was 0.0182 KA relative to UGCAUGU.
The value for B36 was 0.021 KA relative to UGCAUGU; that for B37 was 0.0192 KA relative to UGCAUGU.
The value for B38 was 0.0347 KA relative to UGCAUGU.
